Assay results from PMC5540273 (PLoS ONE, 2017).

Tests used:
Conditions in all cases: concentration: 1 μM, replicates: in singlicate; n = 1
PDPK1 = test system: PDPK1
PFTAIRE2 = test system: PFTAIRE2
PFTK1 = test system: T1, PFTK1
T1 construct: gene CDK14

PHKG1 = test system: PHKG1
PHKG2 = test system: PHKG2
PIK3C2B = test system: PIK3C2B
PIK3C2G = test system: PIK3C2G
PIK3CA = test system: PIK3CA
PIK3CB = test system: PIK3CB
PIK3CD = test system: PIK3CD
PIK3CG = test system: PIK3CG
PIK4CB = test system: T2, PIK4CB
T2 construct: gene PI4KB

PIKFYVE = test system: PIKFYVE
PIM1 = test system: PIM1
PIM2 = test system: PIM2
PIM3 = test system: PIM3
PIP5K1A = test system: PIP5K1A
PIP5K1C = test system: PIP5K1C
PIP5K2B = test system: PIP5K2B
PIP5K2C = test system: T3, PIP5K2C
T3 construct: gene PIP4K2C
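Further: KINOMEscan kinase panel screen.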

| SMILES | %Inh (PDPK1) | %Inh (PFTAIRE2) | %Inh (PFTK1) | %Inh (PHKG1) | %Inh (PHKG2) | %Inh (PIK3C2B) | %Inh (PIK3C2G) | %Inh (PIK3CA) | %Inh (PIK3CB) | %Inh (PIK3CD) | %Inh (PIK3CG) | %Inh (PIK4CB) | %Inh (PIKFYVE) | %Inh (PIM1) | %Inh (PIM2) | %Inh (PIM3) | %Inh (PIP5K1A) | %Inh (PIP5K1C) | %Inh (PIP5K2B) | %Inh (PIP5K2C) |
| --- | --- | --- | --- | --- | --- | --- | --- | --- | --- | --- | --- | --- | --- | --- | --- | --- | --- | --- | --- | --- |
| COc1cc(Nc2nccc(N3CCC(NC(=O)C4COc5ccccc5O4)C3)n2)cc(OC)c1OC (centres unmarked) [GSK1379761] | 2% | 2% | 26% | 12% | 18% | 10% | 0% | 0% | 0% | 42% | 0% | 0% | 21% | 0% | 0% | 0% | 51% | 0% | 6% | 89% |
| O=C(NCc1cccs1)c1cc(C(=O)c2c(Cl)cccc2Cl)c[nH]1 [GW823670] | 0% | 0% | 55% | 2% | 0% | 0% | 0% | 0% | 0% | 0% | 0% | 0% | 0% | 5% | 0% | 0% | 34% | 0% | 4% | 0% |
| Cc1nnc(-c2ccc(C)c(-c3ccc(C(=O)O)cc3)c2)o1 [GW608005] | 4% | 11% | 0% | 2% | 0% | 0% | 3% | 0% | 0% | 6% | 0% | 0% | 0% | 18% | 0% | 0% | 0% | 6% | 0% | 0% |
| Nc1nc(-c2ccccc2F)c(-c2ccnc3ccccc23)s1 [GW560459] | 0% | 12% | 5% | 7% | 0% | 0% | 0% | 0% | 0% | 12% | 0% | 0% | 0% | 0% | 0% | 3% | 13% | 46% | 4% | 59% |
| Cc1c(Cn2c(C)nn3c(=O)cc(N4CCO[C@H](C)C4)nc23)cccc1C(F)(F)F [GSK2373690] | 0% | 10% | 11% | 3% | 0% | 0% | 0% | 0% | 96.7% | 65% | 21% | 0% | 0% | 0% | 0% | 0% | 0% | 13% | 12% | 9% |
| COc1cc2ncn(-c3cc(OCc4ccncc4Br)c(C(N)=O)s3)c2cc1OC [GW854278] | 0% | 0% | 0% | 8% | 1% | 54% | 12% | 0% | 0% | 5% | 55% | 23% | 17% | 0% | 0% | 2% | 0% | 86% | 41% | 81% |
| CCS(=O)c1ccc(-c2coc3ccc(-c4nnc(C)o4)cc23)cc1 (centres unmarked) | 0% | 0% | 9% | 0% | 0% | 0% | 15% | 0% | 32% | 12% | 0% | 19% | 3% | 6% | 27% | 11% | 0% | 13% | 0% | 93% |
| COC(=O)c1c(-c2ccccc2)c2cc(Br)ccc2c(=O)n1Cc1ccc(S(C)(=O)=O)cc1 | 0% | 7% | 0% | 24% | 13% | 7% | 11% | 7% | 28% | 0% | 1% | 5% | 0% | 9% | 14% | 9% | 19% | 0% | 23% | 0% |
| COc1ccc(CNC(=O)NC2CCN(c3ccnc(Nc4ccc(F)cc4)n3)C2)cc1 (centres unmarked) [GSK1379706] | 0% | 0% | 1% | 7% | 0% | 0% | 0% | 2% | 0% | 8% | 7% | 17% | 0% | 12% | 0% | 0% | 44% | 63% | 20% | 54% |
| COc1cc2nccc(Nc3cccc(Oc4ccccc4)c3)c2cc1OC.Cl [GW284543] | 0% | 31% | 2% | 2% | 0% | 39% | 0% | 0% | 0% | 55% | 0% | 0% | 29% | 0% | 0% | 0% | 0% | 48% | 18% | 8% |
